Results: PubChem BioAssay (NCATS)
Several values for one entry are separate records, joined by “and”; a condition that tells them apart may be missing. Equal values may be shown once. Records with an inconclusive call do not appear. Activity calls are given as the source filed them. Calls follow the shape of the dose curve; as a rule, active = well fitted curve in the direction sought with a large enough effect; inconclusive = small, poorly fitted or top-dose-only effect, or another doubt; inactive = no such curve, though single readings can be large; an effect the other way counts as inactive or inconclusive.

How the values were obtained:
[1] = tested on: CRL-7250; test: Cytotoxic Profiling of Annotated Libraries Using Quantitative High-Throughput Screening (AID 1296008); conditions: Five cell lines viability, CellTiter-Glo ATP luminescence, 48-72 h; max response: active compounds read low; also: nearly all actives have a fitted effect of over 60% in size; also: potency is read from the fitted curve at half-maximal effect; as to max response: % is scaled to controls: 0 for no effect and ±100 for the full control effect
How it was run: (§1)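 Cytotoxicity was measured as CellTiter-Glo ATP luminescence, read after 10 min at room temperature. Compound treatment of the cells lasted 48 or 72 hr at 37 degrees Celsius in a qHTS format.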

[2] = tested on: HEK293; test: as above; conditions: Five cell lines viability, CellTiter-Glo ATP luminescence, 48-72 h; max response: active compounds read low
How it was run: as §1

[3] = tested on: HaCat; test: as above; conditions: Five cell lines viability, CellTiter-Glo ATP luminescence, 48-72 h; max response: active compounds read low
How it was run: as §1

[4] = tested on: KB-3-1; test: as above; conditions: Five cell lines viability, CellTiter-Glo ATP luminescence, 48-72 h; max response: active compounds read low
How it was run: as §1

[5] = tested on: NIH3T3; test: as above; conditions: Five cell lines viability, CellTiter-Glo ATP luminescence, 48-72 h; max response: active compounds read low
How it was run: as §1

[6] = tested on: MCC-13; test: qHTS assay to identify novel small-molecules to repurpose for Merkel cell carcinoma treatment (AID 1296009); conditions: MCC and control cell lines, CellTiter-Glo viability, 72 h; series mostly up to 46 µM; also: nearly all actives have a fitted effect of over 60% in size
How it was run: (§2)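 Cell viability, measured as CellTiter-Glo luminescence, was normalized between DMSO and no-cell wells. The cells had been exposed to 8- or 11-point compound dilutions for 72 hr at 37 degree celsius.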

[7] = tested on: MCC-26; test: as above; conditions: MCC and control cell lines, CellTiter-Glo viability, 72 h; series mostly up to 46 µM
How it was run: as §2

[8] = tested on: MKL-1; test: as above; conditions: MCC and control cell lines, CellTiter-Glo viability, 72 h; series mostly up to 46 µM
How it was run: as §2

[9] = tested on: MKL-2; test: as above; conditions: MCC and control cell lines, CellTiter-Glo viability, 72 h; series mostly up to 46 µM
How it was run: as §2

[10] = tested on: UISO; test: as above; conditions: MCC and control cell lines, CellTiter-Glo viability, 72 h; series mostly up to 46 µM
How it was run: as §2

[11] = tested on: WaGa; test: as above; conditions: MCC and control cell lines, CellTiter-Glo viability, 72 h; series mostly up to 46 µM
How it was run: as §2

[12] = tested on: C33A; test: Primary qHTS to identify gynecologic anti-cancer compounds using libraries of approved drugs and bioactive compounds (AID 1345084); conditions: Gynecologic cancer cell panel viability, ATPlite luminescence, 48 h; series mostly up to 57.5 µM; also: % is scaled to controls: 0 for no effect and ±100 for the full control effect; nearly all actives have a fitted effect of over 55% in size
How it was run: (§3)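 Luminescence from the ATPlite ATP-monitoring reagent indicates viable cell number; lower signal means cytotoxicity. Cells received compound 16 h after seeding and were exposed for 48 h across five concentrations.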

[13] = tested on: CASKI; test: as above; conditions: Gynecologic cancer cell panel viability, ATPlite luminescence, 48 h; series mostly up to 57.5 µM
How it was run: as §3

[14] = tested on: CRL-7250; test: qHTS assay to identify novel small-molecules to repurpose for Merkel cell carcinoma treatment (AID 1296009); conditions: MCC and control cell lines, CellTiter-Glo viability, 72 h; at 44.8 µM (top of the series) unless noted; also: nearly all actives have a fitted effect of over 60% in size
How it was run: as §2

[15] = tested on: HACAT; test: as above; conditions: MCC and control cell lines, CellTiter-Glo viability, 72 h; at 44.8 µM (top of the series) unless noted
How it was run: as §2

[16] = tested on: HEK293T; test: as above; conditions: MCC and control cell lines, CellTiter-Glo viability, 72 h; at 44.8 µM (top of the series) unless noted
How it was run: as §2

[17] = tested on: NIH3T3; test: as above; conditions: MCC and control cell lines, CellTiter-Glo viability, 72 h; at 44.8 µM (top of the series) unless noted
How it was run: as §2

[18] = tested on: CAOV3; test: Primary qHTS to identify gynecologic anti-cancer compounds using libraries of approved drugs and bioactive compounds (AID 1345084); conditions: Gynecologic cancer cell panel viability, ATPlite luminescence, 48 h; series mostly up to 57.5 µM; also: % is scaled to controls: 0 for no effect and ±100 for the full control effect; nearly all actives have a fitted effect of over 55% in size
How it was run: as §3

[19] = tested on: W2; test: qHTS profiling for inhibitors of Plasmodium falciparum proliferation (AID 504749); also: nearly all actives have a fitted effect of over 60% in size; also: potency is read from the fitted curve at half-maximal effect; conditions: P. falciparum in erythrocytes, SYBR Green DNA, 72 h; series mostly up to 28.7 µM
How it was run: (§4)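 SYBR Green fluorescence of parasite DNA, read after lysis and overnight dark incubation, measured growth over 72 h in erythrocyte culture at 0.3% parasitemia and 2.5% hematocrit. Data normalised to DMSO and 0.29 uM artemisinin, with plate-drift correction.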

[20] = tested on: TAB165; test: as above; conditions: P. falciparum in erythrocytes, SYBR Green DNA, 72 h; series mostly up to 28.7 µM
How it was run: as §4

CC(C)C[C@H](CN)CC(=O)O
inactive: max response [1] -0.456% | max response [2] 2.24% | max response [3] -0.0678% | max response [4] -13.5% and 1.18% | max response [5] -13.2% | outcome [6] | Potency [7] | Potency [8] | Potency [9] | Potency [10] | Potency [11]

CCN[C@@H](C)Cc1ccccc1
inactive: max response [1] -24.3% | max response [2] -15.1% | max response [3] -12.1% | max response [4] 4.57% | max response [5] -15.7% | outcome [6] | Potency [7] | Potency [8] | Potency [9] | Potency [10] | Potency [11] | Potency [12] | outcome [13]

CC(=O)C1CCOC1=O (centres undefined)
inactive: outcome [1] | outcome [2] | outcome [3] | outcome [5] | outcome [14] | outcome [15] | outcome [16] | outcome [6] | Potency [8] | Potency [9] | outcome [17] | Potency [10] | Potency [11] | Potency [12] | outcome [18] | outcome [13]

CCN(CCO)CCn1c(Cc2ccccc2)nc2c1c(=O)n(C)c(=O)n2C
inactive: max response [1] -2.16% | max response [2] -6.17% | outcome [3] | max response [4] -17.3% | max response [5] -7.24% | outcome [15] | outcome [6] | Potency [8] | Potency [9] | Potency [10] | Potency [11] | Potency [12] | outcome [13]

C[C@H](N)C(=O)c1ccccc1
inactive: max response [1] -38.6% | max response [2] -0.637% | max response [3] -26.7% | max response [4] -7.79% and 0.534% | max response [5] -1.01% | outcome [6] | Potency [7] | Potency [8] | Potency [9] | Potency [10] | Potency [11] | Potency [12] | outcome [18] | outcome [13]

O=c1[nH]c2ccccc2n1C1CCNCC1
inactive: outcome [1] | max response [2] -4.64% | max response [3] 3.09% | outcome [5] | outcome [14] | outcome [6] | Potency [7] | Potency [8] | Potency [9] | outcome [17] | Potency [10] | Potency [11] | Potency [12] | outcome [18] | outcome [13]

CC(C)(C)NCC(O)c1ccccc1Cl (centres undefined)
inactive: max response [1] -15.1% | max response [2] -2.46% | max response [3] -8.54% | max response [4] 2.34% | max response [5] -6.71% | outcome [6] | Potency [7] | Potency [8] | Potency [9] | Potency [10] | Potency [11] | Potency [12] | outcome [18] | outcome [13]
active: Potency [19] 6.01 µM

[N-]=[N+]=CC(=O)OC[C@H](N)C(=O)O
inactive: max response [1] -7.47% | max response [2] 4.4% | max response [3] -3.83% | max response [4] -24.6% | max response [5] -9.9% | outcome [6] | Potency [8] | Potency [9] | Potency [10] | Potency [11] | Potency [12] | outcome [18] | outcome [13]

NC(=O)CS(=O)C(c1ccccc1)c1ccccc1 (centres undefined)
inactive: Potency [20] | Potency [19] | max response [1] 1.08% | max response [2] 2.52% | max response [3] -6.49% | max response [4] 3.03% | max response [5] -4.5% | outcome [6] | Potency [8] | Potency [9] | Potency [10] | Potency [11] | Potency [12] | outcome [13]

CCN(CC)C(=O)[C@@H]1C=C2c3cccc4[nH]cc(c34)C[C@H]2N(C)C1
active: Potency [2] 80 µM
inactive: max response [1] -10.2% | max response [3] 1.44% | max response [4] 1.43% and -14.9% | outcome [6] | Potency [7] | Potency [12] | outcome [18] | outcome [13]

C#C[C@]1(O)CC[C@H]2[C@@H]3CCC4=CC(=O)CC[C@]4(C)[C@H]3CC[C@@]21C
inactive: max response [1] -4.49% | max response [2] 2.42% | max response [3] 2.04% | max response [4] -5.39% and -1.95% | max response [5] 4.32% | outcome [6] | Potency [7] | Potency [8] | Potency [9] | Potency [10] | Potency [11] | Potency [12] | outcome [13]

CC1(C)C(C=C(Cl)Cl)C1C(=O)OC(C#N)c1cccc(Oc2ccccc2)c1 (centres undefined)
inactive: max response [1] 2.32% | max response [2] 2.42% | outcome [3] | max response [4] 2.32% | outcome [5] | outcome [15] | outcome [6] | Potency [8] | Potency [9] | outcome [17] | Potency [10] | Potency [11] | Potency [12] | outcome [18] | outcome [13]

CN1C(=O)COc2c(C(=O)NC3CN4CCC3CC4)cc(Cl)cc21 (centres undefined)
inactive: Potency [20] | Potency [19] | max response [1] -5.92% | max response [2] -5.69% and -2.96% | max response [3] -0.711% and 2.67% | max response [4] 2.45% | max response [5] -0.6% and 1.75% | outcome [6] | Potency [7] | Potency [8] | Potency [9] | Potency [10] | Potency [11] | Potency [12] | outcome [18] | outcome [13]

CC(=O)NC1CCSC1=O (centres undefined)
inactive: max response [1] -4.93% | outcome [2] | max response [3] -1.96% | max response [4] -11.7% and -14.3% | max response [5] 2.68% | outcome [16] | outcome [6] | Potency [8] | Potency [10] | Potency [11] | Potency [12] | outcome [13]
